# Screening results from PubChem BioAssay.
# Shown is part of a subset that was picked to be rich in hits.
# Pf apPOL inh: Pf-apPOL DNA polymerase inhibition | Recombinant Pf-apPOL, molecular beacon fluorescence, 1.5 h | inhibition, % at 10 µM | actives 0.25% (n = 210,000) | AID 1794808
# mHTT CaM bind: disrupts binding of mutant huntingtin to calmodulin | actives 3.6% (n = 190,000) | P42858 | AlphaScreen His-mHTT/GST-CaM binding, luminescence | inhibition, % at 15 µM;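 note: 0% = both proteins with DMSO and 100% = one protein alone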
# Target sequence (P42858 whole entry, looked up, stated change not applied): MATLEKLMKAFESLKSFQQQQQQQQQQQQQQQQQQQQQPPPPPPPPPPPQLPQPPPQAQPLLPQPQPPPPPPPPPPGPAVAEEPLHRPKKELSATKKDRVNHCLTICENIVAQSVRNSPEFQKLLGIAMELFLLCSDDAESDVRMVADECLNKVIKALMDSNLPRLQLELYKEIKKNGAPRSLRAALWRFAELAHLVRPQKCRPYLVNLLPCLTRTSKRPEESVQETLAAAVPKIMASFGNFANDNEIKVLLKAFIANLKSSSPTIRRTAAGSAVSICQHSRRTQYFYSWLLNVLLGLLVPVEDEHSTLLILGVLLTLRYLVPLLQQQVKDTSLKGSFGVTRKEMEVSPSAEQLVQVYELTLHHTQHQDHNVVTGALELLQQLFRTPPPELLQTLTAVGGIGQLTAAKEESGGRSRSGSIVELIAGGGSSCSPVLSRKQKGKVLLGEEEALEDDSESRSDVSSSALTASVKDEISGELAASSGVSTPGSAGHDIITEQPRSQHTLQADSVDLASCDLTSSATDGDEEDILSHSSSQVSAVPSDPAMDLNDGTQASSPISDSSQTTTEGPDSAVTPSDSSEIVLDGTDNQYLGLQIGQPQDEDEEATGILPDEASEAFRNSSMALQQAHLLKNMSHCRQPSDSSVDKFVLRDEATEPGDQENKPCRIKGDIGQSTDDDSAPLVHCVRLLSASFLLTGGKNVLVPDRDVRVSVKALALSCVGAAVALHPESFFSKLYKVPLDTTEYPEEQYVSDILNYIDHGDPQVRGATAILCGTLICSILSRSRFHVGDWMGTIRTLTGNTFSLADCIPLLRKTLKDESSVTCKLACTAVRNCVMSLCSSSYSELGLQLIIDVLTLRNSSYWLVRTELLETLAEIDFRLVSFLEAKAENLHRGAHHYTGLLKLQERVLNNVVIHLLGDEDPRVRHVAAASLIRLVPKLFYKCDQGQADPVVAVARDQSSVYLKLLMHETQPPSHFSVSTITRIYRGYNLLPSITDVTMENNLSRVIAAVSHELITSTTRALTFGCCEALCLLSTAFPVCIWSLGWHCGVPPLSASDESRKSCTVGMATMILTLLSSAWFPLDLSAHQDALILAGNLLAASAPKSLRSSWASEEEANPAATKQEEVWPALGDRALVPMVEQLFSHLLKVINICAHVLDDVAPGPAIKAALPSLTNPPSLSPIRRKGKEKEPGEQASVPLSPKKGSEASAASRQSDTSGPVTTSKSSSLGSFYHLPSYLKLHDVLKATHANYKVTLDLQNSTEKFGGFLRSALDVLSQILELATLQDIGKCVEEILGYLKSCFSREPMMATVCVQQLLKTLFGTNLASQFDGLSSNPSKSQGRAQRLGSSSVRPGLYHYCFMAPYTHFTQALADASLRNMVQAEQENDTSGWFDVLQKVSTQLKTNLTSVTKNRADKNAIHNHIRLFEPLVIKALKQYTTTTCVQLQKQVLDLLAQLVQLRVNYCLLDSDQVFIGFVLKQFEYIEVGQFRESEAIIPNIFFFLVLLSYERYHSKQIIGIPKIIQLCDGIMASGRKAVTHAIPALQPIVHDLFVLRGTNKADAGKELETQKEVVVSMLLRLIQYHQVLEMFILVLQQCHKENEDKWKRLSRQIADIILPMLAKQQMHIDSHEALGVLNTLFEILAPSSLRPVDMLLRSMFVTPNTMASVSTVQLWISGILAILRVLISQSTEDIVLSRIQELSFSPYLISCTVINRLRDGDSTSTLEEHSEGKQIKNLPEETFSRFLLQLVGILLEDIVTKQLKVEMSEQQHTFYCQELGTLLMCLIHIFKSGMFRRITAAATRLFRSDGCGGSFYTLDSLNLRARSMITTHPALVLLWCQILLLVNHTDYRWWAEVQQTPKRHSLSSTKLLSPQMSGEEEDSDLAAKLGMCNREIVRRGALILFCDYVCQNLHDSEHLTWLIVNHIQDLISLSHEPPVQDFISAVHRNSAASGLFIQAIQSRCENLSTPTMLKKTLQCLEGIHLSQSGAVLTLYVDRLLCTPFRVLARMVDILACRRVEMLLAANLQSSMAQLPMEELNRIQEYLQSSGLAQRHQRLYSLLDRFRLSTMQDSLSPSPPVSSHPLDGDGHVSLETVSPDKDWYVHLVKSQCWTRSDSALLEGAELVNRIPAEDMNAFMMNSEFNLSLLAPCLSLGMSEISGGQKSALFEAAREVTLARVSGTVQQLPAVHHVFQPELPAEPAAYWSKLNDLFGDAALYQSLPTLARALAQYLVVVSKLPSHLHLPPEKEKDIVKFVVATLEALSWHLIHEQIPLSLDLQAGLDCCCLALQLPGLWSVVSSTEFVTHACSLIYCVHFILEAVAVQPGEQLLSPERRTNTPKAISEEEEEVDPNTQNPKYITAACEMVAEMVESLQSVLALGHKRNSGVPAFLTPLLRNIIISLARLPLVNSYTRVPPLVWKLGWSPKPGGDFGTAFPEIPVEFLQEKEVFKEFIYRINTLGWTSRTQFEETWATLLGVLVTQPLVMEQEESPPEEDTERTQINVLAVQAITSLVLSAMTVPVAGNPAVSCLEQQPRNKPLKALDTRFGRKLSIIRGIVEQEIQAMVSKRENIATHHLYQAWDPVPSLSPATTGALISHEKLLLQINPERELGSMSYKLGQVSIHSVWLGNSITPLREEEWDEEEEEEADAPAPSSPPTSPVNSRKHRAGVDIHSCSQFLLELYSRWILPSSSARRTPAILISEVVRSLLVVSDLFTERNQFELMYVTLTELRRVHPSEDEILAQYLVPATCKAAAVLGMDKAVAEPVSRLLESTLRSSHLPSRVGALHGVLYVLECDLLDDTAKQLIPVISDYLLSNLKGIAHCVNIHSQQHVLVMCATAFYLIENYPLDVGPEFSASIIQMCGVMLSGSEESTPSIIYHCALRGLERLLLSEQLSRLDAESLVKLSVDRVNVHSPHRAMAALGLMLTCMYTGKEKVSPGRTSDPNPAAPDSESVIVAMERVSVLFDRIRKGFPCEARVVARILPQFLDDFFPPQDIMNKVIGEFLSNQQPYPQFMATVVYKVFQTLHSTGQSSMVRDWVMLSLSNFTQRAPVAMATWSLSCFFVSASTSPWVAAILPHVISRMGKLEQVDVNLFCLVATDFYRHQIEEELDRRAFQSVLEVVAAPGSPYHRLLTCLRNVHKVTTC
# The depositor's hits bear a star; . = no result given. Cut-off read from the data, not from the text of the source: active = inhibition above about 50%; inactive = the rest.
SMILES,Pf apPOL inh,mHTT CaM bind
Cc1sc(NC(=O)c2cc3cc(Br)ccc3oc2=O)nc1-c1cccs1,0,4
Cc1ccc(C2C3=C(CC(C)(C)CC3=O)N=C3c4ccccc4C(=O)C32)cc1 (stereo not given),30,62*
CC(=O)Nc1nnc(CCCCn2c(-c3nonc3NC(C)=O)nc3ccccc32)s1,3,-2
O=C(CC1(O)C(=O)N(Cc2ccc(Cl)cc2)c2ccccc21)c1cccc([N+](=O)[O-])c1 (stereo not given),-2,93*
O=C(CSCc1ccc([N+](=O)[O-])cc1)NCc1ccco1,-3,6
O=C(Nc1cccc2cccnc12)c1ccccc1O,1,-34
NNc1nc(N)c2c(n1)-c1ccccc1CC21CCCCC1,-4,100*
Cc1ccc(C2=NNC(c3ccc(F)cc3)S2)cc1 (stereo not given),.,62*
Fc1ccc(CN2CCc3nc(N4CCN(c5ccccc5)CC4)ncc3C2)cc1F,5,100*
O=C1NC(=Nc2ccccc2Cl)S/C1=C/c1ccc([N+](=O)[O-])cc1,19,43
Cc1ccc(/C=C(\C#N)c2nc3ccc(C)cc3[nH]2)cc1,1,-12
Cc1c(Cl)cccc1NC(=O)CC(NCCC1=CCCCC1)C(=O)O (stereo not given),-3,-5
CC1=C(C#N)C(c2cccnc2)C2=C(CC(c3ccc(Cl)cc3)CC2=O)N1 (stereo not given),1,-4
O=C(NCCCn1ccnc1)C(=O)NCc1ccc(F)cc1,-6,70*
CC(C)c1ccc(/C=C2\C(=O)Nc3ccc(Br)cc32)cc1,0,19
CC1=NN(c2ccccc2)C(=O)/C1=C/c1ccc(-c2cccc([N+](=O)[O-])c2)o1,-9,5
Cc1ccc(S(=O)(=O)N(CC(=O)O)c2cccc(Br)c2)cc1,-3,4
COc1cccc(C=C2Oc3c(ccc4c3CN(Cc3ccncc3)CO4)C2=O)c1,-30,39
CS(=O)(=O)c1ccc(N2CC(c3nnc(NC(=O)C4CCCCC4)o3)CC2=O)cc1 (stereo not given),-5,-4
COc1ccc(-n2nc(C)c3sc(N4CCC(NC(=O)C5CC5)CC4)nc32)cc1,-2,-4
O=C(Nc1ccc(Cl)cc1)Nc1ccc(N2CCCC2=O)cc1,3,-8
O=C(Nc1ccc(Cl)cc1)C1CCN(c2cncnc2N2CCOCC2)CC1,-4,16
COc1ccc(/C=C2\N=C(c3cc([N+](=O)[O-])ccc3Cl)OC2=O)cc1Br,21,13
CC(C)C(=O)NC1CCc2[nH]c3cc(Cl)cc(Cl)c3c2C1 (stereo not given),-2,68*
CCN(CC)c1ccc(/C=C2/N=C(c3ccc(F)cc3)OC2=O)cc1,-4,1
SMILES,Pf apPOL inh,mHTT CaM bind
CN(C)c1ccc(Cc2ccc(N(C)C)cc2)cc1,-10,.
Cc1ccccc1-c1nc(C2CCN(C(=O)c3ccc(F)c(Cl)c3)CC2)no1,2,94*
COc1cccc(OCc2cc(C3Nc4ccccc4C(=O)N3Cc3ccco3)ccc2OC)c1 (stereo not given),-8,28
O=C(c1ccccc1)N1CCCC(c2ccnc(-c3ccc(F)cc3)n2)C1 (stereo not given),-4,13
Cc1cccc(N=c2scc(-c3ccc(F)cc3)n2CCO)c1,-2,65*
N#CC1=C(N)OC2=C(CC/C2=C\c2cccc(F)c2)C1c1cccc(F)c1 (stereo not given),-3,94*
COc1ccc(C(=O)N2CCN(c3cccc(Cl)c3)CC2)cc1,-1,6
O=[N+]([O-])c1cccc(C2Nc3ccccc3-c3nc4ccccc4n32)c1 (stereo not given),-30,32
CC1C(c2ccc(N(C)C)cc2)NC(c2ccc(N(C)C)cc2)C(C)C1O (stereo not given),-9,17
COC(=O)C1CN(Cc2ccc(F)cc2)CCS(=O)(=O)N1Cc1ccc(F)cc1 (stereo not given),-7,18
O=C1NN(c2ccccc2)C(=O)/C1=C/c1ccc(-c2ccccc2F)o1,-8,10
N#CC1=C(N)N(c2ccc(F)cc2)C2=C(C(=O)CCC2)C1c1ccc(Br)s1 (stereo not given),1,86*
CCN1c2cc(C)ccc2-n2cccc2C12CCN(C(=O)Cc1cccs1)CC2,-2,98*
Cc1ccc(C)c(C(Nc2ccccn2)c2ccc3cccnc3c2O)c1 (stereo not given),4,97*
CCc1ccc(NC(=O)C2CC(=O)N(CCc3c[nH]c4ccc(F)cc34)C2)cc1 (stereo not given),-2,57*
Cc1ccc2c(c1)/C(=C/c1nc3ccccc3c(=O)n1-c1ccccc1[N+](=O)[O-])C(=O)N2,2,86*
COc1ccc(N2C(=O)CCC(C(=O)NCc3cccnc3)C2c2ccc(F)cc2)cc1 (stereo not given),-2,-4
O=C(NCc1cccnc1)[C@@H]1CC=C[C@@H]2CCN(Cc3ccc(Cl)c(Cl)c3)C(=O)[C@@H]21,-6,59*
CC1(C)OC2OC(C(=O)Nc3ccc(F)cc3)C3OC(C)(C)OC3C2O1 (stereo not given),-1,2
